Active and inactive are the calls of the source. Unless noted, no rule for the calls is given here.
Tests used:
[1] = resazurin metabolic signal in HepG2 cells – cell-based, resazurin fluorescence, 24 h, PK04 Diversity Set, profiling panel (AID 1172); conditions: HepG2 viability, higher = more signal
[2] = budding yeast growth changes without added modifier – OD600, strain BY4716, 24 h, basal condition, primary screen (AID 1173); conditions: S. cerevisiae BY4716 growth, OD600, 24 h; higher = more signal, called active from +8 up or from −8 down
[3] = viability profiling in MM1S myeloma cells – cell-based, resazurin fluorescence, basal, 24 h, PK04 Diversity Set, profiling panel (AID 1174); conditions: higher = more signal, called active from +8 up or from −8 down;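 also: MM1S multiple myeloma cell line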
[4] = target: Dihydroorotate dehydrogenase (quinone), mitochondrial (Plasmodium falciparum (isolate 3D7)) (UniProt Q08210); assay: inhibition of P. falciparum DHODH – biochemical, C-terminal His tag, absorbance 600 nm, primary screen (AID 1175); conditions: PfDHODH enzyme, DCIP absorbance 600 nm; higher = more signal, called active from +8 up or from −8 down;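 also: recombinant parasite enzyme with a five histidine tag at its C terminus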
Dihydroorotate dehydrogenase (quinone), mitochondrial (Plasmodium falciparum (isolate 3D7)), sequence (Q08210 whole entry, looked up): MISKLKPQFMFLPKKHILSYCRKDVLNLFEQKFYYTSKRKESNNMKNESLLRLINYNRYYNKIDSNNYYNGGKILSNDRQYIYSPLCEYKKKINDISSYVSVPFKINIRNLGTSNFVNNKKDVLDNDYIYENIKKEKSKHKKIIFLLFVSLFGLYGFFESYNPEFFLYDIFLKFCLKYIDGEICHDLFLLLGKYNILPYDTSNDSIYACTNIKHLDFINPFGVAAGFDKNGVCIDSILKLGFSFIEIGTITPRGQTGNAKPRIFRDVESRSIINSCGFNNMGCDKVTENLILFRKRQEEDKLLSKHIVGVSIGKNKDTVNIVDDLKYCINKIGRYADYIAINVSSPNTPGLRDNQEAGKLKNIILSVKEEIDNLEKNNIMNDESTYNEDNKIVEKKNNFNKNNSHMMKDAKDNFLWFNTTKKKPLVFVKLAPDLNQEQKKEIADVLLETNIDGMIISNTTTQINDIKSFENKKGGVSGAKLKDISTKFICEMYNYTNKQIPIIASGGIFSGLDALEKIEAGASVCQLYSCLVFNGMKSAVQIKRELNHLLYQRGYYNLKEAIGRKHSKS

[5] = inhibition of PAO1 biofilm formation – strain PAO1, LB-PBS medium, absorbance 600 nm, primary screen (AID 1176); conditions: P. aeruginosa PAO1 growth/biofilm, A600, 12 h; higher = more signal
[6] = growth modulation of vineyard yeast isolate – strain RM11-1a, OD600, basal, 24 h, primary screen (AID 1177);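 also: cultures grown under basal conditions with no added stressor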; conditions: S. cerevisiae RM11-1a growth, OD600, 24 h; higher = more signal, called active from +8 up or from −8 down
[7] = growth of efflux-deficient E. coli DRC39 – strain DRC39, OD650, 24 h, E. coli filamentation inducers, primary screen (AID 1178);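 also: growth measured as culture turbidity by optical density at 650 nm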; conditions: E. coli DRC39 acrAB, higher = more signal, called active from +8 up or from −8 down
[8] = growth of efflux-deficient E. coli DRC39 – strain DRC39, OD650, 48 h, E. coli filamentation inducers, primary screen (AID 1179);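 also: screen aims at cell division blockers that make cells filament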; conditions: E. coli DRC39 delta-acrAB growth, higher = more signal, called active from +8 up or from −8 down
[9] = viability profiling in RPMI8226 myeloma cells – cell-based, resazurin fluorescence, basal, 24 h, PK04 Diversity Set, profiling panel (AID 1180); conditions: higher = more signal;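 also: RPMI8826 multiple myeloma cell line at 5000 cells per well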
[10] = target: E3 ubiquitin-protein ligase XIAP (Homo sapiens) (UniProt P98170); assay: small molecules binding XIAP protein – biophysical, small-molecule microarray, fluorescence 635 nm, primary screen (AID 1181); conditions: higher = more signal;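 also: score merges 667 nm emission and signal to noise over triplicate slides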
E3 ubiquitin-protein ligase XIAP (Homo sapiens), sequence (P98170 whole entry, looked up, the tested form may be a part): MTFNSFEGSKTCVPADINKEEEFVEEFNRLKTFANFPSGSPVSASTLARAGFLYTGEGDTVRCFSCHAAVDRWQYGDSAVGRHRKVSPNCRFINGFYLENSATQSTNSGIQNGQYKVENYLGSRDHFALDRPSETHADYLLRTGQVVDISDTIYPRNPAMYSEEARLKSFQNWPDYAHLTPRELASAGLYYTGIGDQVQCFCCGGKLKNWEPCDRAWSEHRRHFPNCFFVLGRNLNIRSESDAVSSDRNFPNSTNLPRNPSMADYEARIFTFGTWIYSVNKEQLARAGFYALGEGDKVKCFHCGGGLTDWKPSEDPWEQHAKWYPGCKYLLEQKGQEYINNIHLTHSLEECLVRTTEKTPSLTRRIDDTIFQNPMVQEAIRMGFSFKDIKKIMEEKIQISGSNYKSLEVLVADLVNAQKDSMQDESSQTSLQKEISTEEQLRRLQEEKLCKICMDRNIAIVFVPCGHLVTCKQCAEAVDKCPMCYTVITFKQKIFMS

[11] = tested on: XIP peptide (Xip251-270) binding; assay: XIP fragment 251-270 binding compounds – biochemical, small-molecule microarray, fluorescence 635/667 nm, 0.1 µg/mL protein, primary screen (AID 1182); conditions: fluorescent protein binding, 635 nm, higher = more signal, called active from +8 up or from −8 down
XIP peptide (Xip251-270) = assay: compounds binding XIP fragment 251-270 – biochemical, small-molecule microarray, fluorescence 635/667 nm, 0.5 µg/mL protein, primary screen (AID 1183); conditions: fluorescence 635 nm, higher = more signal
[12] = blood-stage malaria parasite viability loss – strain 3D7, DAPI fluorescence, 100 nL, primary screen (AID 1184);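 also: parasites grown inside human red blood cells in medium with human serum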; conditions: P. falciparum 3D7 growth, 3 d, higher = more signal
[13] = target: Homeobox protein Hox-A13 (Mus musculus) (UniProt Q62424); assay: disruptors of Hoxa13 oligonucleotide interaction – biochemical, fluorescence polarization, labeled oligonucleotide, primary screen (AID 1185); conditions: Hoxa13:DNA binding, 15 min, higher = more signal, called active from +8 up or from −8 down
Homeobox protein Hox-A13 (Mus musculus), sequence (Q62424 whole entry, looked up): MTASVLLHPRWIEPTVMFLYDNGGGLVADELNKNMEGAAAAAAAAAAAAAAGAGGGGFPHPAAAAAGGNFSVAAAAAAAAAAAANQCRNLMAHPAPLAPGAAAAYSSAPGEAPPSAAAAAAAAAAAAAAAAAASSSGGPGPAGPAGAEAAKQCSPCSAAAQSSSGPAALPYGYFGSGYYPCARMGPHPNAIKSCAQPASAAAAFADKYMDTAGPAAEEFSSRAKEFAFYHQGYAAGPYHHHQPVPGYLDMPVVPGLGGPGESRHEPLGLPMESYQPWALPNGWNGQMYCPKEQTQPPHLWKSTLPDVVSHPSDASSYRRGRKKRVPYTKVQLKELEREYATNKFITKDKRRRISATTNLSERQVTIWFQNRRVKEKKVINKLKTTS

[14] = blockers of DNA damage checkpoint Chk1 activation – imaging, HeLa, hydroxyurea, phospho-Chk1 antibody, percent positive cells, primary screen (AID 1186); conditions: hydroxyurea-induced phospho-Chk1 immunofluorescence imaging, higher = more signal
[15] = blockers of DNA damage checkpoint Chk1 activation – imaging, HeLa, hydroxyurea, phospho-Chk1 nuclear intensity, primary screen (AID 1187); conditions: hydroxyurea-induced phospho-Chk1 immunofluorescence imaging, higher = more signal

Structure (SMILES): COCCOC(=O)N1C(=O)[C@@]2(c3cc(C#CCC(C(=O)OC)C(=O)OC)ccc31)[C@H](c1ccccc1OCCO)N1[C@H](c3ccccc3)[C@H](c3ccccc3)OC(=O)[C@H]1[C@@H]2C(=O)N1CCN(c2ncccn2)CC1
- z-score [1]: 0.326
- z-score [2]: 2.4 (inactive)
- z-score [3]: 1.04 (inactive)
- composite z-score [4]: -0.388 (inactive)
- z-score [5]: 3.18 (inactive)
- z-score [6]: 3.19 (inactive)
- z-score [7]: 0.862 (inactive)
- z-score [8]: 0.519 (inactive)
- z-score [9]: -0.83
- composite z-score [10]: -0.0095
- composite z-score [11]: 0.311 (inactive)
- composite z-score (XIP peptide (Xip251-270)): 0.62
- z-score [12]: -2.25
- z-score [13]: 0.271 (inactive)
- z-score [14]: -0.225 (inactive)
- z-score [15]: -0.236 (inactive)

Structure (SMILES): CC(C)OC(=O)C=C1C[C@@H](c2ccccn2)O[C@@H](c2ccccn2)O1
- z-score [1]: -0.802
- z-score [2]: -1.97 (inactive)
- z-score [3]: -0.377 (inactive)
- composite z-score [4]: 0.409 (inactive)
- z-score [5]: 0.0362 (inactive)
- z-score [6]: -0.391 (inactive)
- z-score [7]: -0.471 (inactive)
- z-score [8]: 0.115 (inactive)
- z-score [9]: -0.474
- composite z-score [10]: 0.462
- composite z-score [11]: 1.4 (inactive)
- composite z-score (XIP peptide (Xip251-270)): -0.0957
- z-score [12]: -0.929
- z-score [13]: -5.67 (inactive)
- z-score [14]: 0.367 (inactive)
- z-score [15]: 0.129 (inactive)

Structure (SMILES): O=C(CS)NCCCCCCNC(=O)[C@@H]1C[C@@H]2C(=O)NCC(=O)N2[C@@H]1c1cccc(OCCO)c1
- z-score [1]: -0.3
- z-score [2]: -0.419 (inactive)
- z-score [3]: -0.217 (inactive)
- composite z-score [4]: -0.216 (inactive)
- z-score [5]: 0.351 (inactive)
- z-score [6]: 0.752 (inactive)
- z-score [7]: 0.713 (inactive)
- z-score [8]: 1.16 (inactive)
- z-score [9]: -0.252
- composite z-score [10]: 0.0346
- composite z-score [11]: 0.67 (inactive)
- composite z-score (XIP peptide (Xip251-270)): 0.579
- z-score [12]: 0.132
- z-score [13]: -2.98 (inactive)
- z-score [14]: 0.376 (inactive)
- z-score [15]: 0.376 (inactive)

Structure (SMILES): C=C(CCCC)/C(=C/C[C@H](OC(C)=O)c1ccccc1OCCO)c1cc(C(=O)OC)ccc1OC
- z-score [1]: -0.0696
- z-score [2]: -0.863 (inactive)
- z-score [3]: 0.911 (inactive)
- composite z-score [4]: -2.1 (inactive)
- z-score [5]: -0.824 (inactive)
- z-score [6]: -0.0572 (inactive)
- z-score [7]: 0.427 (inactive)
- z-score [8]: 0.257 (inactive)
- z-score [9]: 0.682
- composite z-score [10]: -0.28
- composite z-score [11]: 0.0757 (inactive)
- composite z-score (XIP peptide (Xip251-270)): -0.167
- z-score [12]: -2.66
- z-score [13]: -3.55 (inactive)
- z-score [14]: -0.836 (inactive)
- z-score [15]: -0.714 (inactive)

Structure (SMILES): COC(=O)[C@@]1(Cc2ccc(F)cc2)[C@H]2c3cc(C(=O)N(C)C)n(Cc4cc(F)c(F)c(F)c4)c3C[C@H]2CN1C(=O)c1ccccc1
- z-score [1]: -2.13
- z-score [2]: 1.56 (inactive)
- z-score [3]: -1.97 (inactive)
- composite z-score [4]: 0.349 (inactive)
- z-score [5]: 0.15 (inactive)
- z-score [6]: 1.16 (inactive)
- z-score [7]: -0.194 (inactive)
- z-score [8]: 0.38 (inactive)
- z-score [9]: -3.47
- composite z-score [10]: 0.157
- composite z-score [11]: 0.0639 (inactive)
- composite z-score (XIP peptide (Xip251-270)): 0.626
- z-score [12]: -1.66
- z-score [13]: -3.48 (inactive)
- z-score [14]: 0.0893 (inactive)
- z-score [15]: 0.175 (inactive)

Structure (SMILES): COc1ccccc1CN1C(=O)c2ccccc2[C@@]2(Cc3ccccc3N(CC(C)C)C2=O)[C@@H]1c1ccc(CO)cc1
- z-score [1]: -0.593
- z-score [2]: 0.0849 (inactive)
- z-score [3]: -0.681 (inactive)
- composite z-score [4]: -0.359 (inactive)
- z-score [5]: 0.332 (inactive)
- z-score [6]: -1.04 (inactive)
- z-score [7]: -0.169 (inactive)
- z-score [8]: -0.0353 (inactive)
- z-score [9]: -0.564
- composite z-score [10]: 0.0957
- composite z-score [11]: -0.25 (inactive)
- composite z-score (XIP peptide (Xip251-270)): 0.607
- z-score [12]: -0.422
- z-score [13]: -0.795 (inactive)
- z-score [14]: -0.132 (inactive)
- z-score [15]: -0.425 (inactive)

Structure (SMILES): COc1ccc([Si](C)(C)[C@@H]2[C@@H](CC(=O)N3CCC[C@H]3CO)O[C@]3(C(=O)N(c4ccccc4)c4ccccc43)[C@H]2C)cc1
- z-score [1]: 0.733
- z-score [2]: -1.39 (inactive)
- z-score [3]: 0.315 (inactive)
- composite z-score [4]: -1.27 (inactive)
- z-score [5]: -0.106 (inactive)
- z-score [6]: -1.2 (inactive)
- z-score [7]: 0.193 (inactive)
- z-score [8]: 0.258 (inactive)
- z-score [9]: 0.729
- composite z-score [10]: 0.217
- composite z-score [11]: -0.152 (inactive)
- composite z-score (XIP peptide (Xip251-270)): 0.591
- z-score [12]: -0.831
- z-score [13]: -5.71 (inactive)
- z-score [14]: -0.845 (inactive)
- z-score [15]: -1.31 (inactive)
